# Data published in PubChem BioAssay (EPA / NIEHS).
# Several values for one entry are separate records, joined by “and”; a condition that tells them apart may be missing. Equal entries are not always repeated. Records with an inconclusive call do not appear. Activity calls are given as the source filed them. The calls were made as follows: active = hit-call score of the fitted dose curve at least 0.9, where 1 is the maximum; inconclusive = response in the unintended direction; inactive = score below 0.9.
# Assay: TOX21_p53_BLA_p3_viability: Viability Assessment in the Tox21 HCT-116 p53 Agonism Beta-lactamase Assay, Phase 3 (AID 2283593);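 also: cells exposed to compound for 16 h before reading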
# Summary of the method: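 HCT-116 cells (4000/well) rested 5 h at 37C, then got DMSO compounds by pin tool (217-fold dilution) for 16 h at 37C, 5% CO2. After the bla read, CellTiter-Glo was added and luminescence read at 30 min, room temperature.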
SMILES,outcome,AC50
CCC[C@@]1(CCc2ccccc2)CC(O)=C([C@H](CC)c2cccc(NS(=O)(=O)c3ccc(C(F)(F)F)cn3)c2)C(=O)O1,inactive,
COc1cc2c(Nc3ccc(Br)cc3F)ncnc2cc1OCC1CCN(C)CC1,inactive,
CO[C@@H]1[C@H](OC(=O)/C=C/C=C/C=C/C=C/C(=O)O)CC[C@]2(CO2)[C@H]1[C@@]1(C)O[C@@H]1CC=C(C)C,inactive,
NC(N)=NCc1cccc(I)c1,inactive,
Nc1c2ccccc2nc2ccccc12,inactive,
Clc1cccc(Cl)c1NC1=NCCN1,inactive,
CCCC(=O)O[C@]1(C(=O)CCl)[C@@H](C)C[C@H]2[C@@H]3CCC4=CC(=O)C=C[C@]4(C)[C@@]3(F)C(=O)C[C@@]21C,inactive,
CCCCCCNC(=O)n1cc(F)c(=O)[nH]c1=O,,1.26 µM (active)
CO[C@H]1C[C@@H]2CC[C@@H](C)[C@@](O)(O2)C(=O)C(=O)N2CCCC[C@H]2C(=O)O[C@H]([C@H](C)C[C@@H]2CC[C@@H](OCCO)[C@H](OC)C2)CC(=O)[C@H](C)/C=C(\C)[C@@H](O)[C@@H](OC)C(=O)[C@H](C)C[C@H](C)\C=C/C=C/C=C/1C,,27.4 µM (active)
Cc1nc(Nc2ncc(C(=O)Nc3c(C)cccc3Cl)s2)cc(N2CCN(CCO)CC2)n1,,33.4 µM (active)
Cc1c(O)cccc1C(=O)N[C@@H](CSc1ccccc1)[C@H](O)CN1C[C@H]2CCCC[C@H]2C[C@H]1C(=O)NC(C)(C)C,,21.6 µM (active) and 21.1 µM (active)
CC(=O)NCCCS(=O)(=O)O,inactive,
